Screening results: PubChem BioAssay, National Center for Advancing Translational Sciences (NCATS)
This is a sample that favours compounds with a hit; in the whole collection about 10% have one here.
hNpr1 antagonist: antagonists of human natriuretic peptide receptor Npr1 | P16066 | HEK293 hNpr1 GloSensor cGMP, ANP-stimulated luminescence | Potency, µM (series often up to 46.3 µM), for the others: at the highest dose activity change, negative = inhibition, actives largely listed as inhibitors | hit rate 1.6% among 76,000; calls by dose curve; note: nearly all actives have a fitted effect of over 60% in size
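Compound pre-incubated 30 min at room temperature on GloSensor-loaded HEK293 cells stably carrying hNpr1 and the pGS-40F cGMP biosensor. Stimulation uses hNppA at 0.1 nM final; luminescence is taken at baseline and 20 min post-agonist.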
3T3 cytotox: cytotoxic compounds in NIH 3T3 cells | NIH 3T3 viability, CellTiter-Glo ATP luminescence, 48-72 h | AID 1345082 | hit rate 4.3% among 94,000 | Potency, µM (top dose mostly 96.7 µM), for inactives: at the top dose activity change, negative = cytotoxicity, hits mostly inhibitors; note: nearly all actives have a fitted effect of over 55% in size
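Cytotoxicity was measured by CellTiter-Glo ATP luminescence after 48 or 72 h compound exposure at 37 °C. Mouse NIH 3T3 fibroblasts were seeded at 400 cells/well and dosed by 23 nL pin transfer.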
HEK293 tox: cytotoxic compounds in HEK 293 cells; HEK 293 viability, ATP luminescence (CellTiter-Glo), 48-72 h; Potency, µM (doses to about 115 µM), without a hit: at the highest dose activity change, negative = cytotoxicity, usual class: inhibitors; hit rate 6.6% among 94,000; AID 1345083; note: nearly all actives have a fitted effect of over 60% in size
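Viability of HEK 293 cells, plated at 250 cells/well, was judged by cellular ATP after compound treatment for 48 or 72 hr. Luminescence was imaged 10 min after CellTiter-Glo addition at room temperature.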
FLuc inh: Photinus pyralis luciferase inhibition. Potency, µM (titrated, usually from 115 µM), hits mostly inhibitors. P08659. AID 1347043. hit rate 2.5% among 76,000. purified P. pyralis luciferase, luminescence, biochemical; note: nearly all actives have a fitted effect of over 65% in size
Target sequence (P08659 whole entry, looked up): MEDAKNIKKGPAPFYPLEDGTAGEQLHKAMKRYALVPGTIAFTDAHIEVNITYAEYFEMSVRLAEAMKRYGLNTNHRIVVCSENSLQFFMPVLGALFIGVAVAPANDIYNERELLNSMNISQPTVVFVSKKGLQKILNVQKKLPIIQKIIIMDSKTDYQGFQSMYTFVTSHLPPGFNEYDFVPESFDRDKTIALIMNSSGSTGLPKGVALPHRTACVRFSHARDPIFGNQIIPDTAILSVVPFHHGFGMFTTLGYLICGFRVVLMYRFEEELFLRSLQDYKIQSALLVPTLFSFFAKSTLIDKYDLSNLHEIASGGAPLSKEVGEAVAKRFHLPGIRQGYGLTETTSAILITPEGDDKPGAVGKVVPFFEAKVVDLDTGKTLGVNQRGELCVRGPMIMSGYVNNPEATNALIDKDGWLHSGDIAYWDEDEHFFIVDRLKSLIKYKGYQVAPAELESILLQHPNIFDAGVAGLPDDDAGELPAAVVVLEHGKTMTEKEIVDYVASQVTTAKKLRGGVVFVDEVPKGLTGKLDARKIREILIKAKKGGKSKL
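Biochemical qHTS: compound (6-point titration) added to 10uM D-luciferin plus 10uM ATP in Tris acetate pH 7.5 buffer with Mg, Tween-20 and BSA, then purified enzyme at 10nM; light output imaged.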
GPT2 inh: blocks human glutamate pyruvate transaminase 2; Q8TD30; Recombinant GPT2, coupled pyruvate oxidase/HRP Amplex Red fluorescence; Potency, µM (series often up to 57.7 µM), without a hit: at the highest dose activity change, negative = inhibition, most hits filed as inhibitors; hit rate 0.25% among 100,000; AID 1671188; note: nearly all actives have a fitted effect of over 60% in size
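GPT2 10ng/uL, a-KG 250uM, L-Ala 2mM, HEPES pH7.5 + 0.0001% Tween; 30 min RT. Then Amplex mix (PO/HRP/ThPP), 30 min RT dark, fluorescence. AOA 50uM used as positive control.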
* = called active by the depositor; i = inactive; ? = inconclusive; · = no result given; [ ] = remark or other dose. Unless noted, calls come from the whole dose curve; as a rule, active = well fitted curve in the direction sought with a large enough effect; inconclusive = small, poorly fitted or top-dose-only effect, or another doubt; inactive = no such curve, though single readings can be large; an effect the other way counts as inactive or inconclusive. % is set by controls: 0 for no effect and ±100 for the full control effect; potency is the fitted concentration of half-maximal effect.

SMILES	hNpr1 antagonist	3T3 cytotox	HEK293 tox	FLuc inh	GPT2 inh
COc1ccc(Nc2ccnc(N3CCCC(C(=O)NC4CC4)C3)n2)cc1 (stereo not given)	·	?	?	·	i
Cc1cc(C)n(CCC(=O)NCC23CCCC=C2NC(=O)CC3)n1 (stereo not given)	·	-19.1%	-18.0%	·	i
O=C1CC2(CCN(Cc3ccc(F)cc3)CC2)Oc2ccccc21	-1.4%[70.6 µM]	?	50.1µM*	i	2.1%[88.5 µM]
Cc1cccc(CN2CCCC(c3nc(C(C)C)no3)CCNC(=O)CC2)c1 (stereo not given)	-3.7%	?	?	i	i
C#CCNC(=O)c1cc(-c2ccc(Cl)cc2)nc2c1cnn2C	·	?	89.1µM*	·	-12.8%[88.5 µM]
CC(C)Oc1ccc(CNC(=O)c2ccc(Cn3ccn4nc5c(c4c3=O)CCCC5)cc2)cc1	?	?	35.5µM*	i	-16.2%
CC(C)C[C@@H]1N[C@H](C(=O)NCCCn2ccnc2)Cc2c[nH]c3cccc1c23	1.5%[70.6 µM]	?	?	i	-23.9%[88.5 µM]
COc1ccc(-c2cccc(C(=O)NCCCc3ccccc3)c2)nn1	·	?	79.4µM*	·	·
CCCN1CCCC2(Cc3ccccc3CN(C(=O)Cc3ccccc3)C2)C1 (stereo not given)	·	?	?	·	i
Cn1ncc2c(C(=O)C3CCN(Cc4ccccc4)CC3)cc(-c3ccccc3C(F)(F)F)nc21	·	31.6µM*	20µM*	·	·
Cc1ccc(C(=O)NC2CCN(c3cc(-c4ccc(F)cc4)[nH]n3)C2)cc1C (stereo not given)	-9.1%	?	?	i	?
CNC(=O)c1cc2cc(-c3c(C)noc3C)nc(-c3ccc(F)cc3OC)c2o1	3.9%[70.6 µM]	?	-18.7%[172 µM]	i	i
CC1(COc2ccccc2)COc2ccc(C(=O)NCc3ccccc3)cc2N1 (stereo not given)	-22.2%[70.6 µM]	50.1µM*	63.1µM*	i	-0.6%[88.5 µM]
CCOc1ccc(-c2cnc(-c3cnc(CC)nc3)[nH]2)cc1OCC	-0.7%	?	?	i	-4.9%
CCc1nc2c(c(-c3ccc(O)cc3)n1)CCN(Cc1cccc(C(F)(F)F)c1)CC2	?	39.8µM*	44.7µM*	i	i
CSc1ccc(-c2cccc(CN3CCC(NC(=O)c4ccccc4C)CC3)c2)cc1	·	-22.6%	-35.4%	·	·
CC1(COc2ccccc2)COc2ccc(C(=O)NCc3cccs3)cc2N1 (stereo not given)	-11.2%[70.6 µM]	?	112µM*	i	1.2%[88.5 µM]
CCN(C(=O)c1cc(-c2ccccc2C(F)(F)F)nc2c1cnn2C)c1ccccc1	·	?	25.1µM*	·	·
O=S(=O)(c1cc(F)cc(F)c1)N1CCCC(Cn2c(C3CC3)nc3cccnc32)C1 (stereo not given)	5.8%	39.8µM*	?	i	i
Cn1cc(C(O)c2nc(Nc3ccc(OC(F)(F)F)cc3)n[nH]2)cn1 (stereo not given)	0.7%[70.6 µM]	?	112µM*	i	1.5%[88.5 µM]
CCc1cccc2c(C(CC(=O)NCc3ccco3)c3ccc(OC)c(OC)c3)c[nH]c12 (stereo not given)	-15.8%	?	?	i	1.8%
CS(=O)(=O)N1CCC(C2CCN(C(=O)c3ccc[nH]c3=O)C2)CC1 (stereo not given)	2.0%	-6.3%	i	i	3.3%
Cn1ncc2c(C(=O)NCC3CC3)cc(-c3ccc(F)cc3)nc21	·	-25.7%[138 µM]	-7.3%[172 µM]	·	-10.8%[88.5 µM]
COCC1CN(C2CCC2)CC12CCN(C(=O)NCc1ccc(F)cc1)CC2 (stereo not given)	-23.1%	?	?	i	i
O=C(NCC(F)F)c1ccc2nnc(-c3cccc(OC(F)(F)F)c3)n2c1	·	-27.4%	-28.9%	·	i
SMILES	hNpr1 antagonist	3T3 cytotox	HEK293 tox	FLuc inh	GPT2 inh
COc1ccc(F)cc1-c1cccc(C(=O)NCCNC(=O)Nc2ccccc2F)c1	·	?	20µM*	·	·
CC(=O)Nc1ccc(S(=O)(=O)N[C@H]2CO[C@H]3[C@@H]2OC[C@H]3OC(=O)Nc2ccc(C(C)=O)cc2)cc1	-5.9%	-22.0%	i	i	?
CN1CCCC[C@]2(C[C@H](C(=O)O)[C@H](c3ccco3)N2C(=O)c2ccco2)C1=O	·	?	-0.4%	·	·
CSc1ccc(NC(=O)Nc2cccc(-c3ccc(N4CCOCC4)nn3)c2)cc1	11.2µM*	?	?	0.562µM*	-5.9%
O=C(NCCc1ccc(Cl)cc1)c1nc(-c2cccnc2)c2cnccn12	-3.6%	?	?	i	3.2%
COc1cccc(-c2c(C(=O)NCCc3ccccc3)nc3sccn23)c1	·	?	?	·	-0.5%
O=C(Cc1ccc(F)cc1)Nc1ccc2ncnc(N3CCCCC3)c2c1	-16.4%	35.5µM*	?	i	-9.3%
O=C(NC1CCN(c2cnn(Cc3ccccc3)c(=O)c2)CC1)C1CCC1	0.1%	-13.6%	-23.1%	i	i
N#Cc1ccc(C(=O)Nc2ccc([C@H]3OCC(=O)N(C4CCOCC4)[C@@H]3CO)cc2)cc1	0.0%	0.6%	-4.3%	i	3.8%
Fc1ccccc1-c1cc2c(ccn2Cc2ccncc2)c(N2CCOCC2)n1	-0.8%[70.6 µM]	35.5µM*	89.1µM*	i	-4.3%[88.5 µM]
O=C(NCCNC(=O)c1ccc(-c2cccc(C(F)(F)F)c2)cc1)c1ccncc1	·	?	39.8µM*	·	·
COc1ccc(Cn2c(=O)c(C(=O)N3CCN(C(=O)c4ccccc4)CC3)nc3cccnc32)cc1	·	-26.1%	-3.9%	·	i
CNC(=O)c1cc(-c2ccccc2F)cc2c1OCCN2Cc1cccnc1	-28.0%[70.6 µM]	?	89.1µM*	i	-14.9%[88.5 µM]
Cc1cc(C)n(Cc2ccc(C(=O)NCC3CCCCC(=O)N3)o2)n1 (stereo not given)	·	-20.4%	-8.7%	·	i
c1ccc(-c2noc(-c3cncnc3N3CCSCC3)n2)cc1	-7.2%	-15.1%	44.7µM*	?	4.6%
Cn1c(=O)c2c(ncn2CC(=O)N2CCC(CCOc3ccc(F)cc3)C2)n(C)c1=O (stereo not given)	-30.3%	-24.1%	89.1µM*	i	i
O=C(NCCc1noc(-c2ccccc2)n1)c1ccccc1	-15.1%	-27.0%	?	i	-15.2%
C#CCNC(=O)c1ccc2nc(-c3cccnc3)oc2c1	·	-10.1%[138 µM]	-21.1%[172 µM]	·	3.6%[88.5 µM]
O=C(c1cc(Cl)ccc1Cl)N1CCN(c2cc(-c3cccs3)[nH]n2)CC1	?	?	44.7µM*	i	i
COC(=O)c1cccc(NC(=O)C2CCc3sc(C(=O)N4CCOCC4)cc3C2)c1 (stereo not given)	-21.5%	?	?	i	i
C[C@H](Cn1cnc2c(N)ncnc21)OCP(=O)(O)O	·	·	·	·	i
C[S+](=O)([O-])Nc1cccc(-c2cc3c(ccn3Cc3ccncc3)c(N3CCOCC3)n2)c1	-5.6%	?	-22.3%	i	?
